This is an account of results in PubChem BioAssay (Tox21).

Where “and” joins values, the source holds several entries; their conditions need not be identical. Equal entries are not always repeated. Unmarked numbers belong to inactive results. Where a call stands in place of a potency, no number is given. Where a structure was tested more than once in an assay, its records may differ in their call. Calls of active or inactive are those of the source. Calls follow the shape of the dose curve; as a rule, active = well fitted inhibition curve with a large enough effect in the repeat runs (not every such curve was filed as active); inconclusive = weak or mixed curves; inactive = flat fitted curve, though single readings scatter.
Potency is read from the fitted curve at half-maximal effect.

Sequence of Thyrotropin-releasing hormone receptor (Homo sapiens) (P34981 whole entry, looked up): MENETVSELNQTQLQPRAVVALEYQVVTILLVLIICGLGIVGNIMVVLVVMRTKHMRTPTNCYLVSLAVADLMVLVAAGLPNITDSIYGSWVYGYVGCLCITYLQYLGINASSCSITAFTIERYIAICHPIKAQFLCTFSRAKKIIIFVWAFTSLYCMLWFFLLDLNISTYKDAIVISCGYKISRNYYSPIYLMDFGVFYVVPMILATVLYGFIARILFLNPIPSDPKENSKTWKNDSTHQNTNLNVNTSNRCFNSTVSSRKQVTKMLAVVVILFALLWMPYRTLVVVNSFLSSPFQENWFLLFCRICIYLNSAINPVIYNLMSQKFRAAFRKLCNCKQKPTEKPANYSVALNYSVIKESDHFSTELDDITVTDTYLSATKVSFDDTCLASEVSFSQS

For this experiment, the target named is Thyrotropin-releasing hormone receptor (Homo sapiens) (UniProt P34981). As to the kind of experiment: qHTS assay to identify small molecule antagonists of the thyrotropin-releasing hormone receptor (TRHR) signaling pathway (AID 1346877). The following applies: TRHR-HEK293, TRH-induced calcium fluorescence, antagonist mode; series mostly up to 51.3 µM. The procedure, abridged:
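Antagonism is measured as suppression of the calcium response to 1 nM TRH in TRHR-HEK293 cells that have been dye-loaded for 2 h at 37 °C after overnight plating. Each compound is tested at 15 concentrations in triplicate.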
On to `c1ccc2c(c1)Oc1ccccc1S2`, for which the Potency result was “inactive”.

Regarding `C#C[C@]1(O)CC[C@H]2[C@@H]3CCc4cc(OC)ccc4[C@H]3CC[C@@]21C`, the Potency result is “inactive”.

As to `Cc1cc2nc3c(=O)[nH]c(=O)nc-3n(C[C@H](O)[C@H](O)[C@H](O)CO)c2cc1C`, the Potency was 33.5 µM (active) and 19.8 µM (active); the activity, negative = inhibition is -21.3% [at 10.5 µM].

Take `COC(=O)c1ccccc1`: the Potency result is “inactive”.

With `CC(C)OC=O`, the Potency entry was “inactive”.

Take `Cc1ccc(C(=O)c2cc(O)c(O)c([N+](=O)[O-])c2)cc1`: the Potency entry is “inactive”.

Take `O=C1c2cccc(O)c2C(=O)c2c(O)cccc21`: the Potency result is “inactive”.

Take `C[Si](C)(C)O[Si](C)(C)C`: the Potency entry was “inactive”.

Take `CN(C)C(=N)N=C(N)N`: the Potency entry is “inactive”.

As for `NNc1ccc(C(=O)O)cc1`, the Potency result was “inactive”.

`CCCCCCCCCC(=O)OC`: the Potency entry is “inactive”.

On to `c1ccncc1`, for which the Potency result is “inactive”.

`Cc1c(OCC(F)(F)F)ccnc1CS(=O)c1nc2ccccc2[nH]1` (stereo not drawn): the Potency result was “inactive”.

With `O=C(/C=C/C=C/c1ccc2c(c1)OCO2)N1CCCCC1`, the Potency entry was “inactive”.

With `COC(=O)Nc1nc2ccc(S(=O)c3ccccc3)cc2[nH]1` (stereo not drawn), the Potency entry was “inactive”.

For `O=C(COc1ccc(Cl)cc1)N1CCN(Cc2ccc3c(c2)OCO3)CC1`, the Potency result is “inactive”.

Take `Cn1cnc([N+](=O)[O-])c1Sc1ncnc2nc[nH]c12`: the Potency result is “inactive”.

On to `O=C(c1ccccc1)c1ccc(O)cc1O`, for which the Potency entry was “inactive”.

Turning to `CN(C)c1nc(N(C)C)nc(N(C)C)n1`, the Potency entry is “inactive”.

Regarding `C/C=C/C(=O)O`, the Potency result was “inactive”.

With `CC(=O)CC/C=C(\C)CCC=C(C)C`, the Potency entry is “inactive”.

Turning to `Brc1cc(Oc2cc(Br)c(Br)c(Br)c2Br)c(Br)c(Br)c1Br`, the Potency result is “inactive”.

Consider `OC1CCCCCCCCCCC1`, for which the Potency result is “inactive”.

With `C[C@]12CC[C@H]3[C@@H](CCC4=CC(=O)CC[C@@]43C)[C@@H]1CC[C@@H]2C(=O)CO`, the Potency entry is “inactive”.

With `CCCCOCCOCCOCCO`, the Potency entry was “inactive”.

Take `CC(C)(C)NC(=O)[C@H]1CC[C@H]2[C@@H]3CC[C@H]4NC(=O)C=C[C@]4(C)[C@H]3CC[C@]12C`: the Potency entry was “inactive”.

Regarding `O=C1OC2(c3cc(Br)c(O)c(Br)c3Oc3c2cc(Br)c(O)c3Br)c2c(Cl)c(Cl)c(Cl)c(Cl)c21`, the Potency entry is “inactive”.
